These results are taken from PubChem BioAssay.

A number with no mark means an inactive call. Rule as the data show it: active = inhibition above about 30%; inactive = the rest.

The nature of this assay: growth suppression of yeast trafficking mutant, preliminary HTS, modulators of trafficking downstream of Golgi apparatus project, 1536-format plate, OD 615 nm (AID 637). Conditions: yeast transport mutant growth, absorbance 615 nm, 18 h; hits give high values.
The inhibition is the change of the read-out against control, counted positive when it falls. With `COCCOC(=O)C1=C(C)Nc2ncnn2C1c1ccc(F)cc1` (stereo not given), the inhibition is -1.48%.
Consider `CCC(=O)N[C@@H]1CC(C(C)(C)NC(=O)CC)CC=C1C` (stereo not given in full), for which the inhibition is -0.33%.
The same measure for `O=C(CCCCCN1C(=O)CCC1=O)NCc1ccccc1`: 4.13%.
The same measure for `O=C(Cn1ccc2ccccc2c1=O)NCCC(=O)NC1CCN(Cc2ccccc2)CC1`: -4.91%; for `Cc1ccc(C)c(N2CCN(C(=O)CCCn3c(=S)[nH]c4cc5c(cc4c3=O)OCO5)CC2)c1`: -0.33%.
The figure for `COC(=O)C1C(=O)c2c([nH]c(C(=O)OCCOC(C)C)c2C)CC1C` (stereo not given) is -11.5%.
With `CCOC(=O)c1c(C)[nH]c(C)c1C(=O)COc1ccc(NC(=O)c2ccco2)cc1`, the inhibition was 3.65%.
As for `CN1CCCN(C(=O)c2cc(=O)[nH]c3ccccc23)c2nc3ccccc3nc21`, the inhibition was -2.79%.
`O=C(Nc1cccnc1)c1ccc2c(c1)C(=O)N(Cc1cccnc1)C2=O`: the inhibition was -1.64%.
The figure for `CCCCn1c(SCC(=O)Nc2cc(C)on2)nnc1-c1cccnc1` is 11%; for `Nc1nc(-c2ccccc2Br)cs1` it is -8.55%; for `CCOc1ccc(NC(=O)CN(C)S(=O)(=O)c2cccs2)cc1` it is 1.45%.
On to `Cc1sc(NC(=O)CSc2nc(N)n(CC(=O)c3ccccc3)n2)c(C#N)c1C`, for which the inhibition is -6.83%.
The figure for `CCOC(=O)C1=C(C)Nc2ncnn2C1c1cc(OC)ccc1OC` (stereo not given) is 1.17%; for `O=S(=O)(NCc1ccccc1)c1ccc2c(c1)OCCO2` it is -2.7%.
The same measure for `CC1(C)Cc2c(sc3c2C2=NCCN2C=N3)CO1`: -4.55%; for `Cc1ccccc1CN1CCN(CC(=O)NCc2ccccc2)C1=O`: 2.79%; for `Cc1nc2ccccc2cc1C(=O)NCc1ccco1`: 7.42%.
The same measure for `O=C(NCc1cccnc1)C1c2ccccc2C(=O)N1Cc1ccco1` (stereo not given): -3.65%; for `CC(C(=O)N1CCc2ccccc21)N1CCc2ccccc2C1` (stereo not given): -3.11%.
Regarding `Cc1ccc2cc(C#N)c(NCCCNC(=O)C3CCCO3)nc2c1` (stereo not given), the inhibition was 6.19%.
The figure for `Nn1c(SCC(=O)Nc2ccc3c(c2)OCO3)nnc1C1CC1` is 8.25%; for `COc1ccc(C2C(C(=O)c3sc(C)nc3C)=C(O)C(=O)N2CCN2CCOCC2)cc1` (stereo not given) it is -4.19%.
The figure for `O=C(O)c1cccc(CN2C(=O)SC(Nc3ccccc3)C2=O)c1` (stereo not given) is 2.95%.
For the molecule `Nc1c(S(=O)(=O)c2cccs2)c2nc3ccccc3nc2n1CC1CCCO1` (stereo not given), the inhibition was -1.33%.
The figure for `O=C(Nc1ccc(OC(=O)c2ccco2)cc1)c1ccco1` is -10.5%; for `COC(=O)Cn1cnc2c(nnn2-c2ccc(C)cc2)c1=O` it is -2.17%; for `O=C(Nc1nc2c(s1)CCc1ccccc1-2)c1cccs1` it is 8.41%.
As to `Cc1cccc(OCCCc2c(C)n[nH]c2C)c1`, the inhibition is -8%.
`O=C(CN1CCC(NC(=O)c2ccc(F)cc2)CC1)NCc1ccccc1F`: the inhibition is -0.63%.
The same measure for `CCCCc1ccc(NC(=O)c2c(C)noc2C)cc1`: 4.43%.
Regarding `CC1=Nn2c(nnc2-c2ccccn2)SC1`, the inhibition is -1.9%.
The same measure for `O=c1oc2ccccc2n1CCn1c2ccccc2c2nc3ccccc3nc21`: -3.71%; for `COc1ccc(N2CCN(C(c3cccs3)c3nnnn3C3CCCC3)CC2)cc1` (stereo not given): -5.87%.
Turning to `CCc1ccc2c(CN(CC)Cc3nc4ccccc4c(=O)[nH]3)cc(=O)oc2c1`, the inhibition was -7.27%.
As to `COc1ccc(OC)c(N(CC(=O)N2CCN(c3cc(Cl)ccc3C)CC2)S(C)(=O)=O)c1`, the inhibition is 0.48%.
For the molecule `COC(=O)c1ccc(COc2ncnc3c(Cl)cc(Cl)cc23)o1`, the inhibition is -2.73%.
The same measure for `O=C1CC(c2cccc(Cl)c2)Cc2nc(N3CCN(c4ccccc4)CC3)ncc21` (stereo not given): 2.67%; for `COc1ccccc1Oc1coc2c(CN3CCN(C)CC3)c(O)ccc2c1=O`: 1%.
The figure for `CCOC(=O)Nc1ccc2c(CN3C(=O)NC4(CCCC4)C3=O)cc(=O)oc2c1` is -0.16%.
